Data on eight compounds can be found in PubChem BioAssay (NCI).

The panel holds about 79,000 compounds, 15% with a hit somewhere; the sample as a whole holds those more often. Unmarked numbers belong to inactive results. Calls of active or inactive are those of the source. Rule as the data show it: active = growth inhibition above about 70%; inactive = the rest.

The nature of the test: NCI Yeast Anticancer Drug Screen. Data for the sgs1 strain (AID 173).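 Also: 0% = growth of vehicle-only control cultures.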 To be noted: S. cerevisiae sgs1 mutant, hits give high values. The protocol:
Growth inhibition of yeast strains with defined genetic alterations is measured as a screen for potential anti-cancer activity. Selected strains with alterations in DNA damage repair or cell cycle control were exposed to compounds and growth inhibition was measured relative to vehicle treated controls. The strain used in this assay is sgs1

As to `CC(=O)[C@]1(O)Cc2c(O)c3c(c(O)c2[C@@H](OC2CC(N)C(O)C(C)O2)C1)C(=O)c1c(OCc2ccccc2)cccc1C3=O` (stereo not given in full), the growth inhibition (at 1.2 µM) is 8%; the growth inhibition (at 3.7 µM) is 4%; the growth inhibition (at 11.0 µM) is 22%; the growth inhibition (at 33.0 µM) is 19%; the growth inhibition (at 100.0 µM) is 53%.
As to `OCCN(CCO)c1ccc2c(c1)Cc1ccccc1-2`, the growth inhibition reads like this: (at 1.2 µM) -14%; (at 3.7 µM) -10%; (at 11.0 µM) 13%; (at 33.0 µM) 44%; (at 100.0 µM) 76% (active).
Take `O=S1(=O)c2ccccc2N=C(c2ccccc2Cl)CC1c1ccc(F)cc1` (stereo not given): the growth inhibition reads like this: (at 1.2 µM) -7%; (at 3.7 µM) 8%; (at 11.0 µM) -15%; (at 33.0 µM) 17%; (at 100.0 µM) 33%.
For `S=P(N1CC1)(N1CC1)N1CC1`, in that order: -2%, -4%, -2%, 3% and 20%.
For `COc1ccc(/C(C#N)=C/c2ccc(OC)c(OC)c2)cc1`, in that order: -8%, -13%, -20%, 2% and 16%.
For `CCN1/C(=C/c2ccc3ccccc3[n+]2CC)C=Cc2ccccc21`, in that order: -9%, -17%, 93% (active), 97% (active) and 97% (active).
In the case of `CN(C)CC1CCCc2ccccc2C1=O` (stereo not given), the growth inhibition by setting is: (at 1.2 µM) -15%; (at 3.7 µM) -12%; (at 11.0 µM) 12%; (at 33.0 µM) 32%; (at 100.0 µM) 84% (active).
With `C/C(=N\NC(=S)NC1CCCC1)c1ccccn1`, the growth inhibition was 0% (at 1.2 µM); 79% (active) (at 3.7 µM); 99% (active) (at 11.0 µM); 99% (active) (at 33.0 µM); 99% (active) (at 100.0 µM).
